Sfp inh: qHTS Assay for Inhibitors of Bacillus subtilis Sfp phosphopantetheinyl transferase (PPTase); 310,000 compounds, 3.5% hits; Biochemical Sfp PPTase activity, qHTS; Potency, µM, without a hit: largest response in the series, negative = inhibition, hits mostly inhibitors; AID 1490, 2009; 4'-phosphopantetheinyl transferase ffp (Bacillus subtilis), Q9F4F7;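 note: the enzyme is Sfp with the accession as filed and its product quenches rhodamine fluorescence; 0% = enzyme reaction without inhibitor and -100% = no enzyme wells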
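Step 1, compound plus 15 nM Sfp-PPTase, 15 min, room temperature. Step 2, add rhodamine-CoA (5 uM) and BHQ-2-YbbR (12.5 uM). Step 3, read 525/598 nm fluorescence at 0 and 30 min.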
ClpP mod: qHTS Assay for Activators of ClpP; AID 651965, 2013; Potency, µM (titrated, usually from 57.5 µM), without a hit: at the top dose activity change, negative = active; 340,000 compounds, 1.9% hits; purified B. subtilis ClpP, FRET peptide cleavage, 20 min; active = well fitted falling curve with a large enough effect; inconclusive = small, poorly fitted or top-dose-only effect; inactive = no such curve, though single readings can be large or run the other way; note: the source files actives as falling curves though it sought activators and does not explain the sign; nearly all actives have a fitted effect of over 65% in size
Target sequence (P80244 whole entry, looked up): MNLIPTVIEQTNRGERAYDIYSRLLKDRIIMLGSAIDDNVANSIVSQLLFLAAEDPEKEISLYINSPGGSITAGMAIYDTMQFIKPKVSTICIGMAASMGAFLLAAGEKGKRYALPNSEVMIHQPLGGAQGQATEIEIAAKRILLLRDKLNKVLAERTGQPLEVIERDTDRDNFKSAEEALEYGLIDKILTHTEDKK
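Buffer: 100 mM Tris/HCl pH8, 100 mM KCl, 0.05% low protease BSA, 2.5% glycerol, 0.01% Tween-20. ClpP 10 microg/mL final; 20 min RT; delta FRET normalized to ADEP and DMSO controls.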
Epigenetic derep: Quantitative High-Throughput Screen for Regulators of Epigenetic Control | Potency, µM (series often up to 53.9 µM), for the others: at the highest dose GFP activation, actives largely listed as activators | 280,000 compounds, 0.2% hits | murine LDR cells, GFP reporter derepression, 30 h | AID 1865, 2009; note: % of control where 0% means no effect; nearly all actives have a fitted effect of over 60% in size
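Readout is the number of GFP-expressing murine LDR cells, counted by cytometry following washing. Cells were treated with compound for 30 h at 37 C; the stably integrated CMV-GFP locus is normally silent.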
RORg inh: qHTS for inhibitors of ROR gamma transcriptional activity. Nuclear receptor ROR-gamma (Mus musculus), P51450. Drosophila S2 Gal4-RORgamma UAS-luciferase reporter, 20 h. Potency, µM (titrated, usually from 53.6 µM), inactives show at the highest dose activity change, negative = inhibition, hits mostly inhibitors. 310,000 compounds, 5.4% hits; note: % is set by controls: 0 for no effect and ±100 for the full control effect; nearly all actives have a fitted effect of over 60% in size
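Stable Schneider cell line, Gal4 DNA-binding domain fused to ROR gamma, UAS-luciferase. Cmpd 1 hr RT → CuSO4 700 uM final → 20 hr RT → luciferase reagent 10 min → luminescence.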
Gal4-VP16 FLuc: VP16 counterscreen qHTS for inhibitors of ROR gamma transcriptional activity. Drosophila S2 Gal4-VP16 UAS-luciferase, luminescence, 20 h. Potency, µM (highest dose often 53.6 µM), for the others: top-dose activity, negative = inhibition, most hits filed as inhibitors. 310,000 compounds, 3.5% hits;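 note: Gal4-VP16 expression switched on by copper sulfate through the metallothionein promoter; % is set by controls: 0 for no effect and ±100 for the full control effect; nearly all actives have a fitted effect of over 50% in size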
PINK1 expr mod: A Quantitative High throughput Screen to Identify Chemical Modulators of PINK1 Expression | PINK1 immunofluorescence, high-content cytometry, 24 h | Potency, µM (highest dose often 76.6 µM), inactives show top-dose activation (PINK1 increase), usual class: activators | 410,000 compounds, 0.2% hits | AID 624263, 2012; active = well fitted activation curve with a large enough effect; inconclusive = small, poorly fitted or top-dose-only effect; cell line not stated here; note: % of control where 0% means no effect; nearly all actives have a fitted effect of over 65% in size
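PINK1 protein, normally rapidly degraded, was detected by immunofluorescence after 24 hour compound treatment of a stable cell line. Titration data (5 concentrations) came from laser-scanning cytometry, with CCCP-treated wells as controls.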
Numbers without * were called inactive; [ ] = remark or other dose. Compounds with a hit are over-represented: about 8.1% of the library has one in this group of screens. Unless noted, calls come from the whole dose curve; as a rule, active = well fitted curve in the direction sought with a large enough effect; inconclusive = small, poorly fitted or top-dose-only effect, or another doubt; inactive = no such curve, though single readings can be large; an effect the other way counts as inactive or inconclusive. Potency is the fitted concentration of half-maximal effect.

Screening COC(=O)NC(=C(Cl)Cl)S(=O)(=O)c1ccccc1 returned Sfp inh 12%, ClpP mod 1%, Epigenetic derep 4%, RORg inh 10µM*, Gal4-VP16 FLuc 18µM* and PINK1 expr mod 4%.
COCCCn1cnc2oc3nc4ccccc4nc3c2c1=O was read as Sfp inh -6%, ClpP mod 0%, Epigenetic derep 1%, RORg inh inconclusive, Gal4-VP16 FLuc 1.3µM* and PINK1 expr mod 0%.
CCOC(=S)N/C(=N\S(=O)(=O)c1ccccc1)c1ccccc1 was read as Sfp inh 18µM*, ClpP mod 0%, Epigenetic derep -1%, RORg inh inconclusive, Gal4-VP16 FLuc inconclusive and PINK1 expr mod 0%.
`CCOC(=O)c1sc(S(C)=O)c2c1CCc1conc1-2` (stereo not drawn) gave Sfp inh 40µM*, ClpP mod -13%, Epigenetic derep 2%, RORg inh -40%, Gal4-VP16 FLuc -8% and PINK1 expr mod 1%.
COc1ccc(Cc2n[nH]c(=S)n2-c2ccc3c(c2)OCCO3)cc1 was read as Sfp inh -24%, ClpP mod -2%, Epigenetic derep 0%, RORg inh 8.9µM*, Gal4-VP16 FLuc -1% and PINK1 expr mod 5%.
O=C(c1cc(-c2ccc(Cl)cc2)n(-c2ccc(Cl)c(Cl)c2)n1)N1CCOCC1 was read as Sfp inh -6%, ClpP mod 1%, Epigenetic derep 2%, RORg inh 2.2µM*, Gal4-VP16 FLuc inconclusive and PINK1 expr mod -2%.
For O=C(/C=C/c1ccco1)NCC1OCCc2ccccc21 (stereo not drawn) the results were Sfp inh 22µM*, Epigenetic derep -1%, RORg inh 33%, Gal4-VP16 FLuc -12% and PINK1 expr mod -1%.
`S=C(NCCCc1ccccc1)Nc1ccccc1Cl` gave Sfp inh 2%, ClpP mod -11%, Epigenetic derep -1%, RORg inh inconclusive, Gal4-VP16 FLuc -86% and PINK1 expr mod inconclusive.
Cc1ccc2onc(CC(=O)N3CCN(c4cccc(C)c4C)CC3)c2c1 was read as ClpP mod -1%, Epigenetic derep 0% and PINK1 expr mod 0%.
`CN(C)/C=C1\NC(=S)N(c2ccc(Cl)cc2)C1=O` gave Sfp inh 32µM*, Epigenetic derep 0%, RORg inh -34%, Gal4-VP16 FLuc -18% and PINK1 expr mod 1%.
For Cc1c(C(=O)N(C)C2CCOC2)sc2ncnc(NCc3ccc4c(c3)OCO4)c12 (stereo not drawn) the results were PINK1 expr mod 0%.
For CN(C)c1ccc(/C=C/c2ccnc3ccccc23)cc1Br the results were ClpP mod -2% and PINK1 expr mod 4%.
O=C(c1ccccc1)N1CCCCC1CCN1CCCCC1 (stereo not drawn) was read as ClpP mod 3%, Epigenetic derep -4% and PINK1 expr mod 1%.
CC1CC(c2ccccc2)n2nc(NC(=O)c3ccco3)nc2N1 (stereo not drawn) was read as Sfp inh -1%, ClpP mod -1%, Epigenetic derep -1%, RORg inh -41%, Gal4-VP16 FLuc -11% and PINK1 expr mod 2%.
`O=C(Nc1nnc2n1CCS2)c1ccc(Br)o1` gave Sfp inh 56µM*, ClpP mod -1%, RORg inh 3.5µM*, Gal4-VP16 FLuc 7.1µM* and PINK1 expr mod 1%.

Assay outcomes (PubChem BioAssay)
